Out of some 310,000 compounds screened, about 14,000 (4.5%) showed an effect of 50% or more. The effect is printed as a negative number. This excerpt belongs to a sample that is enriched for strong results.
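Further: peak tail current of the secondary pulse compared with the same well before compound.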

The experiment deals with human ether-à-go-go-related gene (hERG) potassium channel (human, UniProt Q12809). Nature of the experiment: primary screen, population patch clamp on CHO cells stably expressing hERG; higher = less effect of the substance.
Chain of human ether-à-go-go-related gene (hERG) potassium channel (Q12809 whole entry, looked up): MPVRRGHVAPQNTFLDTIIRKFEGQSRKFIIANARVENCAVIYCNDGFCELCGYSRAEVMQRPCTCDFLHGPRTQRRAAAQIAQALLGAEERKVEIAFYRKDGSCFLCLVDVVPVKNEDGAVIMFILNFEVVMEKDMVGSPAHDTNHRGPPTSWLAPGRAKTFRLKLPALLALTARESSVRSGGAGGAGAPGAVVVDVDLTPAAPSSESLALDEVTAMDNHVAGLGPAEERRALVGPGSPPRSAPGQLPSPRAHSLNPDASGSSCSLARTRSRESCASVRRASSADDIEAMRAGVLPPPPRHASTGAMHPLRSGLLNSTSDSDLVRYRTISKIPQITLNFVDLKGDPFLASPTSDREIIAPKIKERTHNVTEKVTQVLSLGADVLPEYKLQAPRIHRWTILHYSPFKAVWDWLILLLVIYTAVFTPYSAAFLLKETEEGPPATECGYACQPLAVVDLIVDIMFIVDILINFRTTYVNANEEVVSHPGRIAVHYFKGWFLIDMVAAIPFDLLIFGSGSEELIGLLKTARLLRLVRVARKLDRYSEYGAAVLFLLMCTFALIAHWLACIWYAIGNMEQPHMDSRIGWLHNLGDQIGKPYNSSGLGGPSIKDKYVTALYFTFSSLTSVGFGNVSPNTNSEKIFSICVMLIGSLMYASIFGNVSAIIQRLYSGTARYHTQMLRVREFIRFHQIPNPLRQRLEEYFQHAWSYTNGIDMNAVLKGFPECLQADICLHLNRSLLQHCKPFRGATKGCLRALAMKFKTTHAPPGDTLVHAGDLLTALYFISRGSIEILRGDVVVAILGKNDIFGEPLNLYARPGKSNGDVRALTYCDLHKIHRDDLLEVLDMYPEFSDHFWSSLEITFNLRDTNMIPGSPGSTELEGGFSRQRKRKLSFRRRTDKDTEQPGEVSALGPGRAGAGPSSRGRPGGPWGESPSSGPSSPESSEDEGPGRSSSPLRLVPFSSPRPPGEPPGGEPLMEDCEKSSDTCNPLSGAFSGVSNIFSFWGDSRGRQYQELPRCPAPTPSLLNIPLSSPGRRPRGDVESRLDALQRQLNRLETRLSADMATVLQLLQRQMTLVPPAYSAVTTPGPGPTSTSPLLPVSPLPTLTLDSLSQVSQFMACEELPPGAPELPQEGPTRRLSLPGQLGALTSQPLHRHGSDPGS
For `CC1CC1C(=O)OCC(=O)NNC(=O)c1ccc([N+](=O)[O-])cc1` (centres unmarked), the “hERG current change (%, negative = inhibition) at 10uM” value is recorded as -2.32%. With `N#Cc1c(-c2ccccc2)c(-c2ccccc2)n(Cc2ccco2)c1NC(=O)c1cccs1` the figure was 12.6%. For `COc1ccccc1/C=C/C(=O)NCC(=O)N/N=C/c1ccccc1[N+](=O)[O-]`, the “hERG current change (%, negative = inhibition) at 10uM” value came to -36.9%. With `O=C(CN1C(=O)c2ccccc2C1=O)Nc1cccc(S(=O)(=O)Nc2ccccc2Cl)c1` the figure was 19.9%.

`COc1cccc(CN2CCC(n3nccc3NC(=O)CCCc3ccccc3)CC2)c1O`: the “hERG current change (%, negative = inhibition) at 10uM” value was -75.9%.

As for `CCCCCC1CC(CC(=O)Nc2ccc([N+](=O)[O-])cc2)C(=O)O1` (centres unmarked), the “hERG current change (%, negative = inhibition) at 10uM” value is given as -50%. `S=C(NCc1ccc(Cl)cc1Cl)Nc1ccccc1`: the “hERG current change (%, negative = inhibition) at 10uM” value came out at 10.1%.

With `CCOc1ccc(NC(=O)CN(C)C(=O)c2cc(C)nc3ccccc23)cc1OCC`, the “hERG current change (%, negative = inhibition) at 10uM” value is listed as -16.2%. With `O=C(Oc1ccc(/C=N/Nc2nc(N3CCCCC3)nc(N3CCCCC3)n2)cc1)c1ccco1` the figure was -9.1%; with `CN(Cc1cccc(-n2cccn2)c1)Cc1cn(C)nc1-c1ccccc1F`, 15.9%. As to `CC[C@H](C)[C@H](NC(=O)[C@H](Cc1ccc(O)cc1)NC(=O)[C@@H](N)C(C)C)C(=O)N[C@@H](Cc1cnc[nH]1)C(=O)N1CCC[C@H]1C(=O)N[C@@H](Cc1ccccc1)C(=O)O`, the “hERG current change (%, negative = inhibition) at 10uM” value is recorded as 4.75%. Take `CCc1noc(C)c1C(=O)NC1CCCc2c1cnn2-c1ccc(C(C)(C)C)cc1` (centres unmarked): the “hERG current change (%, negative = inhibition) at 10uM” value is 10.2%.

For the compound `CCCCC(=O)N1CCN(c2nc3ccc(Cl)cc3s2)CC1`, the “hERG current change (%, negative = inhibition) at 10uM” value is given as -71.1%. With `COc1ccccc1C(=O)NC(C)c1ccc(-n2ccnc2)cc1` (centres unmarked) the figure was -52.6%. In the case of `Cc1[nH]c2ccccc2c1C(=O)CN1CCN(C/C=C/c2ccccc2)CC1`, the “hERG current change (%, negative = inhibition) at 10uM” value is listed as -73.4%. With `O=C(CN1CCN(c2ccc(F)cc2)CC1)Nc1ccccc1` the figure was 6.74%. Regarding `COC(=O)[C@H](Cc1ccccc1)NC(=O)N1CCCCCC1`, the “hERG current change (%, negative = inhibition) at 10uM” value is 13.5%. With `O=C(N/N=C/c1cccc(OC(=O)c2ccccc2Cl)c1)c1cccnc1` the figure was -17%; with `Cc1cc(C)n(CCNC(=O)CC2C(=O)NCCN2Cc2ccccc2C(F)(F)F)n1` (centres unmarked), 8.81%. On to `CN1CCCC(OC(=O)c2cc(Cl)cc(Cl)c2)C1.Cl` (centres unmarked), for which the “hERG current change (%, negative = inhibition) at 10uM” value is recorded as -43.4%. As to `CCCOc1ccc(-c2nnn(CC(=O)N3CCCCC3)n2)cc1`, the “hERG current change (%, negative = inhibition) at 10uM” value was 12.9%. The same measure for `Clc1ccc(-c2[nH]ncc2N=Nc2ccccc2)cc1`: 15.3%. For `CC(C)(C)OC(=O)NCCc1nnc(S(=O)(=O)Cc2ccc(Cl)cc2Cl)o1`, the “hERG current change (%, negative = inhibition) at 10uM” value is listed as -5.97%. The same measure for `Cc1nonc1NC(=O)CSc1nc(CCC2CCCC2)nc2ccccc12`: 3.64%; for `CCN1CCn2c3c(c4cc(Cl)ccc42)CCCC31.Cl` (centres unmarked): -39.1%. With `CC(C)c1ccc(N(CCc2ccccn2)C(=O)C(C)(C)C)cc1` the figure was -5.99%; with `COc1ccc(/C(N)=N/OC(=O)Cc2ccc(C)cc2)cc1`, 9.68%; with `CCOc1cccc(=O)c2c(C)n(Cc3ccccc3)c(C)c12`, 11.8%. The same measure for `COc1cc(OC)c(OC)cc1CCC(C)NCCC(c1ccccc1)c1ccccc1.Cl` (centres unmarked): -71.1%; for `CCN(CC)CCn1c2c(c(SCC(=O)Nc3ccccc3Cl)nc1=O)CCC2`: -59.8%. For `CSC1=NCCN1C(=O)COc1ccccc1`, the “hERG current change (%, negative = inhibition) at 10uM” value is given as 11.3%. With `Cc1cc(C(=O)Nc2ccc(C)c(S(=O)(=O)N3CCOCC3)c2)c(C)o1` the figure was -6.59%; with `Cc1cc(=O)oc(C)c1C(=O)N[C@@H]1CCCCNC1=O`, 7.72%. `O=S(=O)(/N=C(/NC(=S)Nc1ccccc1)c1ccccc1)c1ccc(Cl)cc1`: the “hERG current change (%, negative = inhibition) at 10uM” value is recorded as 18.9%.

Turning to `COc1ccc(N2CCN(C(=O)C3CCN(S(=O)(=O)c4c(C)noc4/C=C/N(C)C)CC3)CC2)cc1`, the “hERG current change (%, negative = inhibition) at 10uM” value is given as -53.8%.

Regarding `O=C(NC(=S)N1CCOCC1)c1cc2ccccc2o1`, the “hERG current change (%, negative = inhibition) at 10uM” value was 12.7%.

As for `Cc1cc(=O)oc2c(C)c(OCC(=O)N3CCN(C(=O)C4COc5ccccc5O4)CC3)ccc12` (centres unmarked), the “hERG current change (%, negative = inhibition) at 10uM” value is recorded as -50.4%. With `Cc1nnc(-c2cnn(-c3ccccc3)c2N)n1Cc1cccc(C(F)(F)F)c1` the figure was -18.8%; with `CCOC(=O)C1(CCCc2ccccc2)CCN(C(=O)CCC2=NNC(=O)CC2)CC1`, 11.8%; with `CCC1CCCCN1CCCNC(=O)CNC(=O)c1nn(-c2ccc(OC)c(Cl)c2)c(=O)c2ccccc12` (centres unmarked), -39.4%. On to `COc1cccc(NC(=O)COc2ccc(C(=O)N3CCN(C)CC3)cc2)c1`, for which the “hERG current change (%, negative = inhibition) at 10uM” value is 15.8%. For `COc1ccccc1Nc1nc2ccccc2n1C`, the “hERG current change (%, negative = inhibition) at 10uM” value is -3.73%. For the compound `O=C(CN(c1ccccc1)S(=O)(=O)c1ccccc1)N1CCN(Cc2ccc3c(c2)OCO3)CC1`, the “hERG current change (%, negative = inhibition) at 10uM” value was -33.4%. With `CCc1ccc(OC)c(S(=O)(=O)Nc2ccccc2C)c1` the figure was 3.86%. For the compound `CCOC(=O)C1C(=O)C=C(c2ccc(C)cc2)CC1c1cccc([N+](=O)[O-])c1` (centres unmarked), the “hERG current change (%, negative = inhibition) at 10uM” value was -4.88%. With `O=C(CCS(=O)(=O)c1cccc2nonc12)NCCc1ccccc1Cl` the figure was -7.38%. On to `COc1cc(C(=O)NC2CC(C)(C)CC(C)(C)C2)ccc1OC1CCN(C(C)=O)CC1`, for which the “hERG current change (%, negative = inhibition) at 10uM” value is 6.2%. With `C#Cc1ccc(CN2CCCC(C(=O)Nc3ccccc3Oc3cccnc3)C2)cc1` (centres unmarked) the figure was -58.5%. The same measure for `OCC1(CCOc2ccccc2)CCN(Cc2ccccc2OC(F)F)CC1`: -72.5%; for `Cc1ccc(CN2C(=O)CCC2C(=O)NCCN2CCOCC2)cc1` (centres unmarked): 3.18%.

`O=C(CN1CCOCC1)Nc1c(Cl)cc(Cl)cc1Cl`: the “hERG current change (%, negative = inhibition) at 10uM” value is on record as -2.17%. Turning to `Brc1ccccc1OCCOc1cccc2cccnc12`, the “hERG current change (%, negative = inhibition) at 10uM” value is listed as 14.1%. With `Br.COc1ccc(C2=CSC3=NCCN23)cc1Br` the figure was -50.7%; with `Cc1ccc(S(=O)(=O)NNC(=O)C2COc3ccccc3O2)cc1` (centres unmarked), 5.24%; with `O=C(Nc1cccc(Cl)c1)N1CCN2C(=O)c3ccccc3C12c1ccccc1` (centres unmarked), -24.3%. Turning to `COc1cc2c(C(=O)N3CCN(C4CCCCC4)CC3)cn(CC(C)C)c(=O)c2cc1OC`, the “hERG current change (%, negative = inhibition) at 10uM” value is given as -63.3%. The same measure for `CN1CCN(NC(=O)/C=C/c2cccc(Cl)c2)CC1`: -6.09%; for `Cc1noc(C)c1CSCC(=O)N1CCN(c2ccc(F)cc2)CC1`: -38.1%; for `O=C(NC1CCN(Cc2ccccc2)CC1)c1ccc(Oc2cc(Cl)cc(Cl)c2)o1`: -6.95%.

In the case of `COc1cc(C)c(CN2CCC(Oc3ccc(C(=O)N4CCCC4)cc3)CC2)cc1C`, the “hERG current change (%, negative = inhibition) at 10uM” value was -43.1%. The same measure for `Cc1ccc(OCCOC(=O)c2cc(S(=O)(=O)N3CCCCC3)ccc2N2CCOCC2)cc1`: -9.24%; for `O=C(Nc1ccc(Br)cc1Br)c1cccc2c1C(=O)N(C1CCCCC1)C2`: 12.8%.

In the case of `Cc1cc2c(cc1S(=O)(=O)CCC(=O)N(C)Cc1ccccc1)OCC(=O)N2`, the “hERG current change (%, negative = inhibition) at 10uM” value was determined as -35%. With `O=C(CNc1cc(S(=O)(=O)N2CCCC2)ccc1OCC(F)(F)F)Nc1cc(Cl)cc(Cl)c1` the figure was 6.5%; with `COc1ccc(CNC(=O)C(C)N2CCN(c3ccc(C(C)=O)cc3)CC2)cc1` (centres unmarked), -55.1%; with `COc1ccc(OC)c(CNc2ccc([N+](=O)[O-])cc2C)c1`, 3.55%. The same measure for `CCC1CCCCN1CCCNC(=O)Cn1ncc2c(C)n(Cc3ccccc3Cl)c(C)c2c1=O` (centres unmarked): -14.6%; for `NC1=NC(=Nc2ccccc2)c2ccccc21`: 8.33%; for `CCOc1ccc(S(=O)(=O)N2CCN(CN3C(=O)CC4(CCCC4)C3=O)CC2)cc1`: -8.79%. The same measure for `O=C(CCC(=O)N1CCN(c2cccc(Cl)c2)CC1)N1CCN(c2ccccc2)CC1`: -55.6%.

Regarding `Cc1nnc2ccc(-c3cccc(NS(=O)(=O)c4cc(F)ccc4F)c3)nn12`, the “hERG current change (%, negative = inhibition) at 10uM” value is -0.0273%. As for `Cc1ccc(/C=C/C(=O)Nc2nnc(SCc3ccc(C#N)cc3)s2)o1`, the “hERG current change (%, negative = inhibition) at 10uM” value is listed as -11%. The same measure for `COc1ccc(COC(=O)C2CCN(S(=O)(=O)c3ccc(C)cc3)CC2)cc1`: -7.61%. With `CN(C)CCCCCCCCCCC(=O)/C=N/O.Cl` the figure was -9.03%. The same measure for `COc1ccc(C2CC(c3ccccc3)=NN2S(=O)(=O)c2ccccc2)cc1` (centres unmarked): 14.8%. Turning to `CC1=NNC(=O)C1CCC(=O)N/N=C/C=C/c1ccccc1` (centres unmarked), the “hERG current change (%, negative = inhibition) at 10uM” value is recorded as 1.22%. The same measure for `Oc1c(Cl)cc(Cl)cc1C=Nc1ccc2c(c1)OCCO2`: 21.2%; for `Cn1cnc2cc(NC(=O)c3ccc(Cl)cc3)ccc21`: -18.9%; for `CN(c1ccc(C(=O)NCc2ccncc2)cc1)S(=O)(=O)c1ccc(Cl)cc1`: -52.1%. Turning to `CC1CCN(C(=O)c2ccc(Br)c(S(=O)(=O)N3CCOCC3)c2)CC1`, the “hERG current change (%, negative = inhibition) at 10uM” value was found to be -3.74%.

Turning to `COc1cccc(CNC(=O)CCNC(=O)c2ccc(Br)o2)c1`, the “hERG current change (%, negative = inhibition) at 10uM” value was 11.2%. The same measure for `COc1cc(C2NC(=O)NC(c3ccccc3)=C2C(C)=O)ccc1OCC#N` (centres unmarked): -8.43%. The same measure for `Cc1cnc(C(=O)OCC(=O)N2CCN(C(=O)c3ccco3)CC2)cn1`: -8.85%; for `Cc1ccc(C(C(=O)NCc2ccco2)N(C(=O)Cc2cccs2)c2cccnc2)cc1` (centres unmarked): 20.4%; for `CC1CCCCN1CCNC(=O)C1CCN(S(=O)(=O)c2cccc3nsnc23)CC1` (centres unmarked): 2.44%. With `O=C(COc1ccc(Cl)cc1Br)NC(=O)NCc1ccccc1` the figure was 13.3%.

These data come from article PMC4336329 (PLoS ONE, 2015).
